Test results as given in PubChem BioAssay (EPA / NIEHS).
“And” between values parts separate entries of the source, which are not always exact repeats. Equal values may be shown once. The source made the active and inactive calls. Rule for the calls: active = hit-call score of the fitted dose curve at least 0.9, where 1 is the maximum; inactive = score below 0.9.

test system: not listed separately; assay: ATG_PBREM_CIS: Attagene CIS-FACTORIAL HepG2 Assay for human Phenobarbital-responsive Enhancer Module (PBREM) (AID 2282955); conditions: HepG2 PBREM cis-reporter, Attagene multiplexed transcription; actives raise or lower the signal
Method in brief: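 Cells were transfected with cis-element reporter units and treated for 24 h, after which RNA was extracted and reporter transcripts measured by RT-PCR and capillary electrophoresis.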

SMILES | outcome
c1ccc(-c2ccccc2-c2ccccc2)cc1 | inactive
CNC(=S)NC | inactive
CCN(CC)c1ccc2c(C)cc(=O)oc2c1 | inactive
O=C(O)C(F)(F)C(F)(F)C(F)(F)C(F)(F)C(F)(F)C(F)(F)C(F)(F)C(F)(F)C(F)(F)C(F)(F)C(F)(F)C(F)(F)C(F)(F)F | inactive
FC(F)(F)C(F)(F)C(F)(F)C(F)(F)CCI | inactive
C=CC(=O)OCC(F)(F)C(F)(F)C(F)(F)C(F)(F)C(F)(F)C(F)(F)C(F)(F)F | inactive
C#C[C@]1(O)CC[C@H]2[C@@H]3CCc4cc(OC)ccc4[C@H]3CC[C@@]21C | inactive
O=C(O)C(F)(F)C(F)(F)OC(F)(F)F | inactive
CCO[Si](CCC(F)(F)C(F)(F)C(F)(F)C(F)(F)C(F)(F)C(F)(F)F)(OCC)OCC | inactive
c1ccc(B(c2ccccc2)c2ccccc2)cc1 | inactive
C=C(C)C(=O)OCCC(F)(F)C(F)(F)C(F)(F)C(F)(F)C(F)(C(F)(F)F)C(F)(F)F | inactive
CC(C)OC(=O)c1ccccc1C(=O)OC(C)C | inactive
CCCCCCC(C)OC(=O)CCCCC(=O)OC(C)CCCCCC (centres undefined) | inactive
C=CC(F)(F)C(F)(F)C(F)(F)C(F)(F)C(F)(F)C(F)(F)C(F)(F)C(F)(F)F | inactive
C(=C(c1ccccc1)c1ccccc1)c1ccccc1 | inactive
O=C(O)C(F)(F)C(F)(F)C(F)(F)F | inactive
O=C(OCCOCCOCCOC(=O)c1ccccc1)c1ccccc1 | inactive
OCC(F)(F)C(F)(F)C(F)(F)F | inactive
Oc1ccc(Nc2ccccc2)cc1 | inactive
COC(=O)CCC(F)(F)C(F)(F)C(F)(F)C(F)(F)F | inactive
CCCCCCCOC(=O)c1ccccc1C(=O)OCCCCCCC | inactive
OCC(F)(F)C(F)(F)C(F)(F)C(F)(F)C(F)(F)C(F)F | inactive
FC(F)(F)C(F)(F)C(F)(F)C(F)(F)C(F)(F)C(F)(F)CC1CO1 (centres undefined) | inactive
CC/C=C\CCOC(=O)c1ccccc1 | inactive
C=CC(F)(F)C(F)(F)C(F)(F)C(F)(F)C(F)(F)C(F)(F)C(F)(F)C(F)(F)C=C | inactive

biological target: Paired box protein Pax-6 (Homo sapiens) (UniProt P26367); assay: ATG_Pax6_CIS: Attagene CIS-FACTORIAL HepG2 Assay for human Paired Box 6 (PAX6) (AID 2282956); conditions: HepG2 CIS-FACTORIAL PAX6 reporter transcription, RNA readout; actives raise or lower the signal
Method in brief: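 DMSO-referenced bidirectional fits of reporter mRNA fluorescence; HepG2 with transient cis-promoter MRTUs, 24 h post-dose, RT-PCR plus capillary electrophoresis detection.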

Paired box protein Pax-6 (Homo sapiens), sequence (P26367 whole entry, looked up): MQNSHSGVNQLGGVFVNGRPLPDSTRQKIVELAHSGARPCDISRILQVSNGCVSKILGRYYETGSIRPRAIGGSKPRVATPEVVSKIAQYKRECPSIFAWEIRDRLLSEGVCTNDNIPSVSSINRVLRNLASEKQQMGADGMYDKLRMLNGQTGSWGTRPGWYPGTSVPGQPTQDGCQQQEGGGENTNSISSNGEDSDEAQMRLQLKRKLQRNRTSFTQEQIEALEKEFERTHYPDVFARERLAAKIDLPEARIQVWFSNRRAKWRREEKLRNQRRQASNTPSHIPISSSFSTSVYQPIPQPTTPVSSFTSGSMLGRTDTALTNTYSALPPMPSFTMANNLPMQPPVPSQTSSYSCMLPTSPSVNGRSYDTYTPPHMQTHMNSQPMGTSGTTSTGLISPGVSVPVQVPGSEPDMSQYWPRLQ

SMILES | outcome | AC50
O=C(O)C(F)(OC(F)(F)C(F)(OC(F)(F)C(F)(OC(F)(F)C(F)(F)C(F)(F)F)C(F)(F)F)C(F)(F)F)C(F)(F)F (centres undefined) | inactive | 
O=C(O)C(F)(F)C(F)(F)C(F)(F)C(F)(F)C(F)(F)C(F)(F)C(F)(F)C(F)(F)Cl |  | 59.1 µM (active) and 50 µM (active)
c1ccc(-c2ccccc2-c2ccccc2)cc1 | inactive | 
CNC(=S)NC | inactive | 
OCCCC(F)(F)C(F)(F)C(F)(F)C(F)(F)C(F)(F)C(F)(F)C(F)(F)F |  | 50 µM (active) and 41.8 µM (active)
CCN(CC)c1ccc2c(C)cc(=O)oc2c1 |  | 65.9 µM (active)
O=C(O)C(F)(F)C(F)(F)C(F)(F)C(F)(F)C(F)(F)C(F)(F)C(F)(F)C(F)(F)C(F)(F)C(F)(F)C(F)(F)C(F)(F)C(F)(F)F | inactive | 
FC(F)(F)C(F)(F)C(F)(F)C(F)(F)CCI | inactive | 
Cc1ccc(S(=O)(=O)NCl)cc1 | inactive | 
C=CC(=O)OCC(F)(F)C(F)(F)C(F)(F)C(F)(F)C(F)(F)C(F)(F)C(F)(F)F | inactive | 
C#C[C@]1(O)CC[C@H]2[C@@H]3CCc4cc(OC)ccc4[C@H]3CC[C@@]21C | inactive | 
O=C(O)C(F)(F)C(F)(F)OC(F)(F)F | inactive | 
CCCCCCCCCCCCCCCC[N+](C)(C)Cc1ccccc1 | inactive | 
CCO[Si](CCC(F)(F)C(F)(F)C(F)(F)C(F)(F)C(F)(F)C(F)(F)F)(OCC)OCC | inactive | 
c1ccc(B(c2ccccc2)c2ccccc2)cc1 | inactive | 
C=C(C)C(=O)OCCC(F)(F)C(F)(F)C(F)(F)C(F)(F)C(F)(C(F)(F)F)C(F)(F)F | inactive | 
COC(=O)C1CCC(C(=O)OC)CC1 (centres undefined) | inactive | 
CC(C)OC(=O)c1ccccc1C(=O)OC(C)C | inactive | 
CCCCCCC(C)OC(=O)CCCCC(=O)OC(C)CCCCCC (centres undefined) | inactive | 
C=CC(F)(F)C(F)(F)C(F)(F)C(F)(F)C(F)(F)C(F)(F)C(F)(F)C(F)(F)F | inactive | 
C(=C(c1ccccc1)c1ccccc1)c1ccccc1 | inactive | 
O=C(O)C(F)(F)C(F)(F)C(F)(F)F | inactive | 
OC[C@@H](O)[C@@H](O)[C@H](O)[C@@H](O)CO | inactive | 
O=C(OCCOCCOCCOC(=O)c1ccccc1)c1ccccc1 | inactive | 
